Measured values taken from PubChem BioAssay (EPA / NIEHS).
Calls of active or inactive are those of the source. The calls were made as follows: active = hit-call score of the fitted dose curve at least 0.9, where 1 is the maximum; inactive = score below 0.9.

How the values were obtained:
[1] = CEETOX_H295R_CORTISOL: CeeTox H295R High-throughput Steroidogenesis Assay for Cortisol (AID 2283438); settings: actives raise or lower the signal;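 also: cortisol secreted into medium quantified by LC-MS/MS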
In short: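 Forskolin-primed H295R cells (10 uM, 48 h) treated 48 h with test chemical in 0.1% DMSO. Cortisol in medium quantified by MTBE extraction and HPLC-MS/MS; bidirectional fit vs DMSO, MTT viability in same wells.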

[2] = CEETOX_H295R_DOC: CeeTox H295R High-throughput Steroidogenesis Assay for DOC (AID 2283439); settings: actives raise or lower the signal
In short: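 H295R cells prestimulated 48 h with 10 uM forskolin, then exposed 48 h to test chemical (0.1% DMSO final). Medium 11-deoxycorticosterone measured by HPLC-MS/MS after MTBE extraction; bidirectional fit vs DMSO, viability checked by MTT in same wells.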

[3] = CEETOX_H295R_PROG: CeeTox H295R High-throughput Steroidogenesis Assay for Progesterone (PROG) (AID 2283442); settings: actives raise or lower the signal;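 as to AC50: human H295R adrenal cells primed with 10 µM forskolin before dosing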
In short: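 Progesterone read-out: HPLC-MS/MS on MTBE extracts of conditioned medium after 48 h chemical exposure of forskolin-primed (10 uM, 48 h) H295R cells. Gain or loss of signal was fitted relative to DMSO baseline.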

[4] = read-out: Tumor necrosis factor receptor superfamily member 6 (Homo sapiens) (UniProt P25445); test: LTEA_HepaRG_FAS: Life Technologies and Expression Analysis (LTEA) Assay for Fas cell surface death receptor (FAS) using HepaRG (AID 2283447); settings: mRNA level, 48 h; actives raise or lower the signal
In short: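 Differentiated human HepaRG cells, pre-cultured 48 h, were exposed in duplicate for 48 h to 8-point half-log concentrations (top 100 uM, 0.5% DMSO) in serum-free induction medium; FAS mRNA measured by qRT-PCR, normalized to ACTB/GAPDH/POLR2A, bidirectional fit versus DMSO.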

[5] = read-out: Fatty acid synthase (Homo sapiens) (UniProt P49327); test: LTEA_HepaRG_FASN: Life Technologies and Expression Analysis (LTEA) Assay for Fatty Acid Synthase (FASN) using HepaRG (AID 2283448); settings: mRNA level, 48 h; actives raise or lower the signal
In short: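 Differentiated HepaRG cells in serum-free induction medium exposed 48 h in duplicate to eight half-log concentrations, top 100 uM, 0.5% DMSO. FASN mRNA by qRT-PCR normalised to ACTB, GAPDH, POLR2A; bidirectional fit versus DMSO.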

[6] = read-out: Cyclin D2 (CCND2), CCND2 (gene 894); test: LTEA_HepaRG_CCND2: Life Technologies and Expression Analysis (LTEA) Assay for Cyclin D2 (CCND2) using HepaRG (AID 2283449); settings: mRNA level, 48 h; actives raise or lower the signal;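 also: CCND2 transcript measured by TaqMan qRT-PCR and normalised to three housekeeping genes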
In short: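 Differentiated human HepaRG cells were exposed for 48 h in serum-free induction medium to eight half-log concentrations topping at 100 uM (0.5% DMSO vehicle). CCND2 mRNA was quantified by TaqMan qRT-PCR, normalised to ACTB, GAPDH and POLR2A, and fitted bidirectionally against DMSO.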

[7] = read-out: Cyclin Dependent Kinase Inhibitor 1A (CDKN1A), CDKN1A (gene 1026); test: LTEA_HepaRG_CDKN1A: Life Technologies and Expression Analysis (LTEA) Assay for Cyclin Dependent Kinase Inhibitor 1A (CDKN1A) using HepaRG (AID 2283450); settings: mRNA level, 48 h; actives raise or lower the signal
In short: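 HepaRG, 48 h dosing, 8-pt half-log series from 100 uM top, 0.5% DMSO vehicle, duplicates. Readout: TaqMan qRT-PCR of CDKN1A transcript, housekeeping-normalized (ACTB, GAPDH, POLR2A). Up/down curve fit relative to DMSO.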

[8] = read-out: Cyclin D1 (CCND1), CCND1 (gene 595); test: LTEA_HepaRG_CCND1: Life Technologies and Expression Analysis (LTEA) Assay for Cyclin D1 (CCND1) using HepaRG (AID 2283451); settings: mRNA level, 48 h; actives raise or lower the signal;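 as to AC50: TaqMan qRT-PCR transcript level normalised to ACTB GAPDH and POLR2A housekeeping genes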
In short: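 qRT-PCR (Fluidigm 96.96 array) read-out of transcript level, housekeeping-normalized (ACTB/GAPDH/POLR2A). HepaRG cells, 48 h chemical exposure, 8-point half-log series from 100 uM, 0.5% DMSO vehicle; gain or loss relative to DMSO baseline.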

[9] = CEETOX_H295R_ESTRADIOL: CeeTox H295R High-throughput Steroidogenesis Assay for Estradiol (AID 2283440); settings: actives raise or lower the signal;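 also: estradiol secreted into medium quantified by LC-MS/MS after dansyl derivatisation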
In short: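 H295R, 48 h forskolin (10 uM) prestim → 48 h compound, 0.1% DMSO final. Estradiol in medium: MTBE extraction, dansyl chloride derivatization, LC-MS/MS. Fit bidirectional vs DMSO baseline; MTT viability in same wells.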

[10] = CEETOX_H295R_ESTRONE: CeeTox H295R High-throughput Steroidogenesis Assay for Estrone (AID 2283441); settings: actives raise or lower the signal;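 also: estrone secreted into medium measured by LC-MS/MS after dansyl derivatization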
In short: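 H295R cells prestimulated 48 h with 10 uM forskolin, then exposed 48 h to chemicals in 0.1% DMSO final; estrone in medium extracted with MTBE, dansyl-derivatized, quantified by HPLC-MS/MS; bidirectional fitting versus DMSO, viability by MTT.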

Measured: AC50

Chain of Fatty acid synthase (Homo sapiens) (P49327 whole entry, looked up): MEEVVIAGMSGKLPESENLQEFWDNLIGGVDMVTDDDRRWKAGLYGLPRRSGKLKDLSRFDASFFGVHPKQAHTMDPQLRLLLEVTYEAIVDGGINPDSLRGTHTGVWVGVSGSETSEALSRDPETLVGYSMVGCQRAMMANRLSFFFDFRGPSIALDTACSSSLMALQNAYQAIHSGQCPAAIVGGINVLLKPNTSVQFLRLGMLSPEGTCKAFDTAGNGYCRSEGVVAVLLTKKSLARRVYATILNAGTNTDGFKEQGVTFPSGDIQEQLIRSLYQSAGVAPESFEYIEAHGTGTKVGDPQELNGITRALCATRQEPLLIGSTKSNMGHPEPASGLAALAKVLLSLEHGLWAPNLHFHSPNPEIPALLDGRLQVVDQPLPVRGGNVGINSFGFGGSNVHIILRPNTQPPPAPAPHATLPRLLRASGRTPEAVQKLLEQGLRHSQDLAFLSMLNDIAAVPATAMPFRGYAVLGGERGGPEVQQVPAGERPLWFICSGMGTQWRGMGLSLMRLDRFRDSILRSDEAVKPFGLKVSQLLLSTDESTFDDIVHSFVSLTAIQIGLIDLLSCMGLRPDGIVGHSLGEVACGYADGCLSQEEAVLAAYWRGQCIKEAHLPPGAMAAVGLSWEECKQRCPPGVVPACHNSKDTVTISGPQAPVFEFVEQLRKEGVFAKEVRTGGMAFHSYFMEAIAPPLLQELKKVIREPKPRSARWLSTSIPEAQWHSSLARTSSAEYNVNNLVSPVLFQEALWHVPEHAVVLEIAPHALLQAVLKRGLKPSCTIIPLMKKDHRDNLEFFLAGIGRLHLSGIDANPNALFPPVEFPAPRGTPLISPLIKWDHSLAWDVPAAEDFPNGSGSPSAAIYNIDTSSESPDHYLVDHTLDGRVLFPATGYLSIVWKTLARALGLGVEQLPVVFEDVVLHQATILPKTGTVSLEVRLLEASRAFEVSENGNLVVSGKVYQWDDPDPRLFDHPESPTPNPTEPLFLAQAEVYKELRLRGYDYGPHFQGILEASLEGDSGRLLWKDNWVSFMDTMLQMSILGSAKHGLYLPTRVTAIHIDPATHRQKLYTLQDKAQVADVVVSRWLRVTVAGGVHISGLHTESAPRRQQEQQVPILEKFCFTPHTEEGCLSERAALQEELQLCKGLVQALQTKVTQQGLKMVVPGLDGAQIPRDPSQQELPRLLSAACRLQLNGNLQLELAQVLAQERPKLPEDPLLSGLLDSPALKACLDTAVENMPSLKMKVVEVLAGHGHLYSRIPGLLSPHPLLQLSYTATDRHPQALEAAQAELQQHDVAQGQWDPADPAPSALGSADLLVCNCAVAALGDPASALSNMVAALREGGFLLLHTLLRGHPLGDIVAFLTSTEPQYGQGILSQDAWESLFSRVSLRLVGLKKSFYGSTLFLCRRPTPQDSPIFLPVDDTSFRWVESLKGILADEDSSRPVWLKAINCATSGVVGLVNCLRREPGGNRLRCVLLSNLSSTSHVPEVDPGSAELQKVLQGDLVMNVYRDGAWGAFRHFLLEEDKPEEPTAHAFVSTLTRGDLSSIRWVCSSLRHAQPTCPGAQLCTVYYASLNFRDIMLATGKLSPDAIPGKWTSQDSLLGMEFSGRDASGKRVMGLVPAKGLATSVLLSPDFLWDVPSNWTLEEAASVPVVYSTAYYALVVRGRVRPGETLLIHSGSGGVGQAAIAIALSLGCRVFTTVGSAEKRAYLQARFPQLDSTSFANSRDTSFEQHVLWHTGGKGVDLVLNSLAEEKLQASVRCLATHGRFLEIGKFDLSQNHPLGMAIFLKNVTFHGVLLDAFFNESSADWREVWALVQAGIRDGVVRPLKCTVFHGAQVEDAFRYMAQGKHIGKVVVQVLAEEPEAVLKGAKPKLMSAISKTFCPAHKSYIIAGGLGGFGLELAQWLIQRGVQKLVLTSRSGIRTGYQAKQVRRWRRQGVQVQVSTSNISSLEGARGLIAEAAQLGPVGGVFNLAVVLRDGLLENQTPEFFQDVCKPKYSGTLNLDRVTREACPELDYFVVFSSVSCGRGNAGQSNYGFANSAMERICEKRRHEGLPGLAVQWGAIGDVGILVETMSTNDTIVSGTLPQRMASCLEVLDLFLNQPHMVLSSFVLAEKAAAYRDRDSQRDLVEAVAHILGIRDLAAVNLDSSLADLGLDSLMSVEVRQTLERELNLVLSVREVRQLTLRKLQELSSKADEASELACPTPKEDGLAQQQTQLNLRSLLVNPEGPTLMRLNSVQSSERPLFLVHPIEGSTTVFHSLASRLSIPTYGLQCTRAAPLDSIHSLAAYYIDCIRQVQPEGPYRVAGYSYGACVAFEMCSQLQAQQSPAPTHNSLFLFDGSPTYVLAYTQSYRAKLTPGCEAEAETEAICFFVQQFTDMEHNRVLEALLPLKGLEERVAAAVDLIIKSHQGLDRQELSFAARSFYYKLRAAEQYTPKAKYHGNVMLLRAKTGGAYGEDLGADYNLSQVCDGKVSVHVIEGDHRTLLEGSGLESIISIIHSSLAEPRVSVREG

CCC(C)c1ccc(O)cc1 (stereo unspecified)
inactive: [1] | [2] | [3] | [4] | [5] | [6] | [7] | [8]

Cc1ccc(N)c(N)c1
inactive: [1] | [2] | [3] | [4] | [5] | [6] | [7] | [8]

Nc1ccc(N=Nc2ccccc2)cc1
inactive: [9] | [10]
active: [1] 68.7 µM | [2] 12.8 µM | [3] 75.6 µM | [4] 13 µM | [5] 21.6 µM | [7] 11.2 µM | [8] 28.8 µM

Nc1ccc(Oc2ccc(N)cc2)cc1
active: [1] 26.9 µM | [2] 1.21 µM | [3] 9.14 µM
inactive: [4] | [5] | [7] | [8]

Cc1cccc(N)c1N
active: [3] 15.4 µM | [5] 33.4 µM | [8] 50 µM
inactive: [1] | [2] | [4] | [7]

CN(C)c1ccccc1
inactive: [4] | [5] | [6] | [7] | [8]

Nc1cc(Cl)cc(C(=O)O)c1Cl
inactive: [4] | [5] | [6] | [7] | [8]

CCN(CC)N=O
inactive: [4] | [5] | [6] | [7] | [8]

O=C1CCCO1
inactive: [5] | [6] | [7] | [8]
active: [4] 50 µM

Brc1ccc(Oc2ccccc2)cc1
inactive: [4] | [5] | [6] | [7] | [8]

CO[C@@H]1[C@H](OC(=O)NC(=O)CCl)CC[C@]2(CO2)[C@H]1[C@@]1(C)O[C@@H]1CC=C(C)C
inactive: [4] | [5] | [6] | [7] | [8]

[Cl-].[Cl-].[Hg+2]
inactive: [4] | [5] | [6] | [7] | [8]

CCC12COCN1COC2
inactive: [4] | [5] | [6] | [7] | [8]

CC(C)N(Cc1ccccc1)C(=O)C(C)(C)C
inactive: [3] | [4] | [5] | [6] | [7] | [8]

CC(C)COC(=O)c1ccccc1C(=O)OCC(C)C
inactive: [4] | [5] | [6] | [7] | [8]

ClC1=C(Cl)[C@]2(Cl)[C@H]3[C@H]([C@@H]4C=C[C@H]3C4)[C@@]1(Cl)C2(Cl)Cl
active: [5] 28.7 µM
inactive: [4] | [6] | [7] | [8]

O=[N+]([O-])C(Br)(CO)CO
inactive: [4] | [5] | [6] | [7] | [8]

c1ccc(C2CO2)cc1 (stereo unspecified)
inactive: [4] | [5] | [6] | [7] | [8]

CN(C)c1ccc(C(=O)c2ccc(N(C)C)cc2)cc1
inactive: [4] | [5] | [6] | [7] | [8]

CCCCCCCCOC(=O)c1ccc(C(=O)OCCCCCCCC)c(C(=O)OCCCCCCCC)c1
inactive: [4] | [5] | [6] | [7] | [8]

O=C(N[C@H](c1ccccc1)[C@@H]1CN2CCC1CC2)c1c(Cl)ccc(C(F)(F)F)c1Cl
inactive: [4] | [6] | [7]
active: [5] 76.8 µM | [8] 74.2 µM

c1ccc2c(c1)-c1cccc3cccc-2c13
active: [3] 4.8 µM | [5] 69.1 µM
inactive: [6] | [7] | [8]

CC(C)(C)OOC(C)(C)CCC(C)(C)OOC(C)(C)C
inactive: [4] | [5] | [6] | [7] | [8]

Cc1ccc([N+](=O)[O-])cc1
inactive: [4] | [5] | [6] | [7] | [8]

C=CCc1ccc2c(c1)OCO2
inactive: [4] | [5] | [6] | [7] | [8]

O=C(O)C1C2CCC(O2)C1C(=O)O (stereo unspecified)
inactive: [4] | [6]
active: [5] 84.3 µM | [7] 35.8 µM | [8] 32.3 µM

Oc1ccccc1Cl
inactive: [4] | [5] | [6] | [7] | [8]

CS(=O)(=O)NC(=O)c1cc(Oc2ccc(C(F)(F)F)cc2Cl)ccc1[N+](=O)[O-]
inactive: [4] | [5] | [6] | [7] | [8]

Nc1ccc([N+](=O)[O-])cc1
inactive: [4] | [5] | [6] | [7] | [8]

Clc1ccc(C(c2ccc(Cl)cc2)C(Cl)(Cl)Cl)cc1
active: [5] 66.6 µM
inactive: [4] | [6] | [7] | [8]

Cc1ccc(N)cc1
inactive: [4] | [5] | [6] | [7] | [8]

OCCCBr
inactive: [4] | [5] | [6] | [7] | [8]

C[C@]12C=CC3=C4CCC(=O)C=C4CC[C@H]3[C@@H]1CC[C@@H]2O
inactive: [4] | [6] | [7] | [8]
active: [3] 0.0975 µM | [5] 61 µM
